The text below walks through data of PubChem BioAssay AID2315 (National Center for Advancing Translational Sciences (NCATS), 2010).

Among all 290,000 compounds or so, about 27,000 (9.3%) were called active. The full list was thinned out, with actives kept by preference. Values without a mark were called inactive. Rule as the data show it: active = inhibition mostly above about 28% (no sharp cut-off); inactive = mostly below about 43%.

This test can be described thus: A qHTS for Small Molecule Inhibitors of Shiga Toxin. Also: 0% is about no effect. To be noted: Vero cells, Shiga toxin protein synthesis inhibition reporter; at 38.7 µM, active compounds read high.
For `OCCNCCCCOc1ccccc1F`, the inhibition was -2.38%.
Turning to `Cc1ccc(NC(=O)Nc2cccc(C(F)(F)F)c2)nc1`, the inhibition is 52.4%.
Next, `CC(OC(=O)c1ccccc1OCc1ccc(Cl)cc1)C(N)=O` (centres undefined): -20.8%; `O=C(Nc1cccc(C(=O)N2CCCC2)c1)c1ccccc1`: -3.28%; `COc1ccccc1C(=O)Nc1ccc(OCc2nnc3c4ccccc4c(C)nn23)cc1`: 6.17%.
On to `O=C(NCCc1cccc(F)c1)C1CCCN(c2nc3ccccc3s2)C1` (centres undefined), for which the inhibition is -11.7%.
In the case of `CCOCCCN(C)C1CCN(C(=O)c2oc3ccccc3c2NC(=O)Cc2cccc([N+](=O)[O-])c2)CC1`, the inhibition is 18.7%.
Take `CCOc1cc(/C=N/Nc2cc(C)nc3ccc(C)cc23)ccc1O`: the inhibition was 16.6%.
`O=C(NCCCN1CCOCC1)C1CCCN(S(=O)(=O)N2CCCCC2)C1` (centres undefined): the inhibition is -9.17%.
As to `COc1ccc(N(CC(=O)NC(C)(C)C)C(=O)c2ccco2)cc1`, the inhibition was -10.7%.
On to `COc1ccc(-n2nc(C(=O)NCC(=O)N3CCCCCC3)c3ccccc3c2=O)cc1Cl`, for which the inhibition was -9.59%.
With `CCS(=O)(=O)n1nc(-c2ccc(OC)cc2)nc1SC` the figure was 63.1%.
Turning to `O=C(Nn1cnc2ccccc2c1=O)c1ccc(F)cc1Cl`, the inhibition is 71.8% (active).
Regarding `Cc1c(C(=O)NCC(c2ccco2)N2CCCC2)oc2ccc(Cl)cc12` (centres undefined), the inhibition was 49.7%.
Next, `COC(=O)Cc1ccc(NC(=S)NCc2ccccc2)cc1`: -2.18%; `CCC(C)NC(=O)CSC1=Nc2ccccc2C2=NC(CCC(=O)NCc3ccco3)C(=O)N12` (centres undefined): -9.08%; `O=C(COC(=O)CNC(=O)c1ccccc1F)NCC(F)(F)F`: 16.2%.
Regarding `Cc1ccc(-n2c(C)cc(C(=O)CN3C(=O)C(=O)N(C4CCCC4)C3=O)c2C)cc1`, the inhibition was -11%.
Take `O=C1Nc2cc(C(=O)N3CCN(c4ccc(F)cc4)CC3)ccc2NC1CSCc1cccc(F)c1` (centres undefined): the inhibition is -13.8%.
For the compound `O=C(CSc1nc(O)c(Cc2ccccc2)c(=O)[nH]1)Nc1nc2c(s1)CCCC2`, the inhibition was 40.8% (active).
Regarding `Oc1ccc(-c2nncn2-c2ccccc2)cc1`, the inhibition is -7.57%.
`CCOC(=O)C1(Cc2ccccc2C)CCCN(C(=O)CN2C(=O)CSC2=O)C1` (centres undefined): the inhibition was 78.9% (active).
With `O=C(NCC1CCCO1)c1cc2c([nH]c3ccccc32)c(-c2ccc(F)cc2)n1` (centres undefined) the figure was -7.75%.
Consider `C=CCNc1nc(Nc2ccc(Cl)cc2)nc(OC)n1`, for which the inhibition was 71.3% (active).
`Cc1c(C(N)=O)sc2ncn(CCOc3ccccc3)c(=O)c12`: the inhibition is 59.8%.
With `O=C(c1cc(COc2ccc(F)c(F)c2)on1)N1CCOCC1` the figure was 90.7% (active).
Consider `O=C(C(=O)N1CCc2ccccc2C1)c1c[nH]c2ccccc12`, for which the inhibition is 25.1%.
Regarding `CNS(=O)(=O)c1cccc(C(=O)NCC2CCCCC2)c1`, the inhibition is 10.6%.
With `CN1CCN(Cc2c(C(=O)N3CCc4ccccc4C3)nc3ccc(Cl)cn23)CC1` the figure was -6.16%; with `COc1ccc(OC)c(C(O)c2nc3ccccc3n2C)c1` (centres undefined), -12.2%.
With `O=C(Nc1ccc(CSc2ccccc2)cc1)c1ccc(CN2CCOCC2)cc1`, the inhibition was 7.03%.
Consider `O=C(OCC(=O)N1CCN(C(=O)c2ccco2)CC1)c1cccc(O)c1`, for which the inhibition was 18.4%.
`Cc1ccsc1/C=C1\SC(N2CCOCC2)=NC1=O`: the inhibition was 111% (active).
Next, `COc1ccccc1CN1CCN(Cc2cc(OC)c(OC)cc2OC)CC1`: 7.78%; `CC(C)(C)NC(=O)NC(=O)COC(=O)CCC1CCCCC1`: -9.95%.
In the case of `Cn1c(CSCC(=O)Nc2ccccc2)nnc1SCc1ccccc1`, the inhibition is 18.4%.
With `CC(NC(=O)c1cc2cc(Cl)ccc2oc1=N)c1ccccc1` (centres undefined) the figure was 23.9%; with `CC(CCn1cccn1)NC(=O)CCc1nnc(CCc2ccccc2)o1` (centres undefined), -10.4%.
With `O=C(c1cc(COc2ccc(F)cc2F)on1)N1CCOCC1` the figure was 81.3% (active); with `O=C(Cc1cccs1)NCc1cccc(C(F)(F)F)c1`, 61.9% (active).
Next, `Cc1ccc2nc(-c3ccc(NC(=O)c4cccnc4)cc3)oc2c1`: 142% (active); `CN1CCN(Cc2ccc(OC(F)(F)F)cc2)CC1`: -16.1%.
Consider `Cc1ccccc1CN1C(=O)c2ccccc2Sc2ccc(C(=O)NCCCN3CCOCC3)cc21`, for which the inhibition was -7.27%.
`COc1ccc(N(CC(=O)Nc2cc(OC)cc(OC)c2)S(=O)(=O)c2c(C)n[nH]c2C)cc1`: the inhibition is 5.74%.
Regarding `CCCCCNC(=O)Cc1ccc(OC)cc1`, the inhibition is 35.5%.
Turning to `CC(=O)c1cccc(OCc2cc(C(=O)NC(C)Cc3cccnc3)no2)c1` (centres undefined), the inhibition was 36.9%.
With `O=C1/C(=C/c2ccc(F)cc2)SC(=S)N1CCCC(=O)N1CCCCC1CCO` (centres undefined), the inhibition was -4.46%.
As to `O=c1[nH]c2cccnc2n1-c1ccc([N+](=O)[O-])cc1`, the inhibition was 6.32%.
In the case of `O=C(CCN1CCCO1)N1CCCC(N2CCN(c3cccc(C(F)(F)F)c3)CC2)C1` (centres undefined), the inhibition was 3.43%.
With `CCOc1ccc(NC(=O)c2cccc3c2C(=O)N(CC2CCCO2)C3)cc1` (centres undefined), the inhibition was 11.4%.
Take `O=C(NCCCc1ccccc1)C1CCC(=O)N(CCc2ccc(Cl)cc2)C1` (centres undefined): the inhibition is 35.2% (active).
With `CCOC(=O)N1CCN(C(=O)CSc2ccc(Cl)cc2)CC1`, the inhibition was 93.2% (active).
With `COc1ccc(Cl)cc1NC(=O)CCS(=O)(=O)c1ccc(Br)cc1` the figure was -3.47%; with `NC(=O)c1ccc(Nc2ccc3c(c2)CCC3)c([N+](=O)[O-])c1`, 9.03%; with `COc1ccccc1C(=O)NC(=S)Nc1ccccc1N1CCCCC1`, 39.8% (active).
Consider `Cc1cc(OC(=O)c2ccc(OC(C)C)cc2)c([N+](=O)[O-])c(=O)[nH]1`, for which the inhibition was 13%.
For the compound `O=C(c1cccs1)N1CCCC(c2nc(-c3ccc(F)cc3)no2)C1` (centres undefined), the inhibition was 82.3% (active).
`CN(Cc1ccc2nsnc2c1)Cc1nc(Cc2cccc(F)c2)no1`: the inhibition was 1.39%.
Turning to `CC(C)(C)NS(=O)(=O)c1ccc(NC(=O)NC2CCCCC2)cc1`, the inhibition is 56.6%.
`Cc1cc(-c2ccc(S(=O)(=O)N3CCc4ccccc4C3)s2)on1`: the inhibition is -19.6%.
Regarding `CCNC(=S)N(CCN(CC)CC)Cc1cc2cc3c(cc2[nH]c1=O)OCCO3`, the inhibition was 37.5%.
As to `Cc1cc(Cl)c(S(=O)(=O)N(C)C)cc1OCC(N)=O`, the inhibition is 9.4%.
Take `COC(=O)c1c(-c2ccc(C)cc2)csc1N`: the inhibition is -0.659%.
As to `O=C1NN(c2ccccc2)C(=O)/C1=C/c1ccc(-c2cccc(C(=O)O)c2)o1`, the inhibition was 18.2%.
Take `CSc1ncccc1C(=O)NCc1ccccc1Cl`: the inhibition is -6.54%.
`COc1cc(/C(=C/c2ccccc2)c2ccccc2)c2c(c1)oc1ccccc12`: the inhibition is -7.7%.
Next, `CCOC(=O)Cc1csc(SCc2cc(=O)oc3cc(O)ccc23)n1`: -5.09%; `CCc1ccc(Oc2coc3cc(O)ccc3c2=O)cc1`: 57.1% (active); `Cc1cc(OC(C)C(=O)NC2CC(C)(C)NC(C)(C)C2)c2c(C)cc(=O)oc2c1` (centres undefined): -4.82%.
Turning to `CCS(=O)(=O)N1Cc2ccccc2CC1C(=O)Nc1ccc(OC)cc1OC` (centres undefined), the inhibition is 24.9%.
Consider `Cc1cc(C)cc(Oc2c(C(F)(F)F)oc3cc(OCC(=O)O)ccc3c2=O)c1`, for which the inhibition is -4.45%.
On to `O=C(COC(=O)/C(=C/c1cccs1)c1cccs1)NCc1ccccc1Cl`, for which the inhibition is 13.7%.
For the compound `COC(=O)c1c(NC(=O)COc2ccc(Cl)cc2Cl)sc2c1CC(C)(C)NC2(C)C`, the inhibition was -5.3%.
Take `O=C(/C=C/c1ccccc1)c1ccoc1`: the inhibition was 26%.
In the case of `O=CN1CCN(C(=O)c2ccc(Br)o2)CC1`, the inhibition is 17.4%.
Turning to `COc1cccc(CC2(CO)CCCN(CC3=Cc4cc(OC)ccc4OC3)C2)c1` (centres undefined), the inhibition is -9.4%.
`O=C(O)c1ccc(NC(=O)c2ccc(COc3ccc(Cl)cc3)o2)cc1`: the inhibition was -8.9%.
With `Cc1cccc(N2CCN(C(C)C(=O)N3CCc4ccccc43)CC2)c1C` (centres undefined) the figure was 12.5%; with `CC(C)c1nnc(NC(=O)C2CC(=O)N(CCc3ccc(F)cc3)C2)s1` (centres undefined), -7.25%; with `COc1ccc(-c2nc(CCNC(=O)c3ccc(Br)o3)cs2)cc1`, 20.3% (active).
As for `O=C(CN1CCN(C(=O)C2CCCO2)CC1)Nc1c(Cl)cccc1Cl` (centres undefined), the inhibition was -6.84%.
Next, `Cc1cc(/C=C2\SC(=O)N(C)C2=O)c(C)n1-c1cccc(C(=O)O)c1`: 3.52%; `COc1ccc([N+](=O)[O-])cc1N(CC(=O)Nc1ccccc1C(=O)N1CCOCC1)S(C)(=O)=O`: -1.77%; `CCCc1ccc(OCCNC(=O)c2ccco2)cc1`: 78.3% (active).
On to `O=[N+]([O-])c1ccc2c(c1)Nc1nc3ccccc3nc1N2`, for which the inhibition was 119% (active).
In the case of `O=C(O)C1CCCCC1C(=O)N1CCN(S(=O)(=O)c2ccc(F)cc2)CC1` (centres undefined), the inhibition was -21.1%.
On to `COc1ccc(N2C(=O)c3ccccc3NC2c2ccc(OC)c(CN3CCOCC3)c2)cc1` (centres undefined), for which the inhibition was 64% (active).
Consider `COc1ccc(NC(=O)CN(C)C(=O)CNC(=O)C2CCCCC2)cc1`, for which the inhibition was 14.6%.
With `Cc1cc(F)ccc1NC(=S)NCCc1ccccc1` the figure was 6.98%; with `COC(=O)c1ccc(N2CCOCC2)c(NC(=O)c2ccc(Br)o2)c1`, 31.4%.
Regarding `O=C(Cn1c(=S)nc2ccccn21)N1CCc2ccccc2C1`, the inhibition is 38.4%.
Turning to `O=[N+]([O-])c1cc(C(F)(F)F)ccc1NN=C1CCCC1`, the inhibition was 9.47%.
Consider `Cn1cc(C(=O)c2ccc(Cl)cc2Cl)cc1C(=O)NN`, for which the inhibition was -5.33%.
On to `CCCCSc1nc2ccccc2[nH]1`, for which the inhibition was 79.8% (active).
